Source: PubChem
Most compounds without a hit are left out; they make up all but 7.9% or so of the library.
HT1080-NT tox: kills 2HG-producing HT-1080-NT fibrosarcoma cells | AID 686970 | Potency, µM (doses to about 46.1 µM), for inactives: at the top dose activity, negative = less viability, most hits filed as cytotoxic | hit rate 1.6% among 360,000 | HT-1080-NT fibrosarcoma viability, CellTiter-Glo ATP luminescence, 48 h;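 further: NT is the 2HG producing partner of a matched IDH1 knockdown line; 0% = DMSO-treated cells and -100% = media-only wells without cells; nearly all actives have a fitted effect of over 55% in size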
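Fibrosarcoma NT cells, 750 per well in 5% FBS RPMI, were exposed to compound for 48 hours. Viability: CellTiter-Glo luminescence.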
KB-3-1 tox: kills parental KB-3-1 adenocarcinoma cells | hit rate 1.4% among 400,000 | KB-3-1 viability, CellTiter-Glo ATP luminescence, 72 h | Potency, µM (top dose mostly 46.1 µM), hits mostly cytotoxic; further: on the % scale 0 is the no-effect control and ±100 the full control effect; nearly all actives have a fitted effect of over 60% in size
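Cytotoxicity in the drug-sensitive parental line KB-3-1 was scored as loss of CellTiter-Glo luminescence following 72 h incubation with compound. Values come from curve fitting of normalized concentration-response data.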
KB-V1 cytotox: kills drug-selected multidrug resistant KB-V1 cells. KB-V1 MDR cells viability, CellTiter-Glo, 72 h. Potency, µM (doses to about 46.1 µM), usual class: cytotoxic. hit rate 3.4% among 400,000; further: on the % scale 0 is the no-effect control and ±100 the full control effect; nearly all actives have a fitted effect of over 60% in size
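Cytotoxicity via CellTiter-Glo luminescence after 72 h compound exposure at 37 degrees C. Cells: drug-selected KB-V1 line, DMEM phenol-red free plus 10% FBS. Compounds tested at multiple concentrations; normalized data fitted to concentration-effect curves.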
SW480 rereplic: inducers of DNA re-replication in SW480 colon cancer cells; hit rate 1.8% among 340,000; SW480 DNA re-replication, Hoechst DNA content imaging, 48 h; Potency, µM (highest dose often 46.1 µM), inactives show top-dose re-replication activation, usual class: activators; further: % of control where 0% means no effect; nearly all actives have a fitted effect of over 55% in size
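First, 250 cells per well were seeded. Next, compound or vehicle (23 nL) was pinned in, plates sat 48 hr at 37 C. Finally Hoechst was added for 40 min before fluorescence scanning.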
MCF10A rerep: induces DNA re-replication in MCF 10a normal breast cells. MCF 10A DNA re-replication, Hoechst nuclear intensity, 48 h. Potency, µM (top dose mostly 46.1 µM), without a hit: top-dose activity, positive = re-replication, hits mostly activators. hit rate 2.9% among 350,000. AID 624296; further: % of control where 0% means no effect; nearly all actives have a fitted effect of over 50% in size
HT1080 IDH1KD tx: toxicity to HT-1080 IDH1 knockdown cells (counter line); AID 686971; Potency, µM (top dose mostly 46.1 µM), inactives show at the highest dose activity, negative = toxicity, hits mostly cytotoxic; HT-1080 IDH1 knockdown viability, ATP luminescence, 48 h; hit rate 2% among 360,000;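 further: 0% = DMSO wells and -100% = cell-free medium wells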
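Viability of IDH1-knockdown HT-1080 fibrosarcoma cells was assessed by CellTiter-Glo after 48 h at 37 °C with titrated compound; concentration-effect curves were classified by fit quality and response size.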
The depositor's hits bear a star; i = inactive; u = inconclusive; x = not tested or not shown; [ ] = dose if it differs, or a comment. The call rests on the fitted dose curve; in most records, active means well fitted curve in the direction sought with a large enough effect; inconclusive means small, poorly fitted or top-dose-only effect, or another doubt; inactive means no such curve, though single readings can be large; an effect the other way counts as inactive or inconclusive. Potency means the concentration at half of the fitted maximal effect.

SMILES	HT1080-NT tox	KB-3-1 tox	KB-V1 cytotox	SW480 rereplic	MCF10A rerep	HT1080 IDH1KD tx
CCN([C@H](CO)CC(C)C)S(=O)(=O)c1ccccc1	-1%	i	i	-32%	9%	7%
Cc1ccc(S(=O)(=O)Nc2nc(-c3ccccc3)cs2)cc1	0%	i	i	-3%	-1%	1%
Cc1ccc(C2(c3ccccc3)NC(=O)N(CC(=O)N3CC(=O)Nc4ccccc43)C2=O)cc1C (centres undefined)	0%[9.24 µM]	i	i	-17%	1%	-22%
Cc1ccc(S(=O)(=O)N2CCCc3cc(NC(=O)c4ccc(C(F)(F)F)cc4)ccc32)cc1	x	i	i	x	x	x
O=C(NCC(c1ccco1)N1CCc2ccccc21)C(=O)Nc1ccc(F)cc1F (centres undefined)	u	4.6µM*	4.1µM*	u	4.1µM*	u
O=C(c1ccc(CNS(=O)(=O)c2ccccc2)cc1)N1CCN(Cc2ccccc2)CC1	u	18µM*	4.6µM*	21%	28%	u
O=C1CN(C(=O)c2ccc(Cl)c(S(=O)(=O)N3CCc4ccccc43)c2)c2ccccc2N1	7.3µM*	u	u	u	u	u
COc1ccc(NC2=Nc3cccc4cccc2c34)cc1OC	-31%	i	u	-2%	0%	-1%
COc1cc(OC)c(N(C)S(=O)(=O)c2cccc(C(=O)OCC(=O)N(C)C3CCCCC3)c2)cc1Cl	3%	i	u	3%	12%	3%
CCOc1ccc(NS(=O)(=O)CC23CCC(CC2=O)C3(C)C)cc1 (centres undefined)	2%	i	18µM*	-10%	13%	0%
CCCCC(=O)Nc1cc(OC)c(NC(=S)Nc2ccc(OC)cc2)cc1OC	7%	i	i	-1%	10%	9%
Cc1ccccc1NC(=O)Cn1cnc2c(oc3ccccc32)c1=O	1%	i	18µM*	2%	3%	4%
Cc1cccc(/C=N/Nc2cc(N3CCOCC3)nc(N3CCOCC3)n2)c1	u	u	15µM*	2.1µM*	u	u
COc1ccccc1Cc1c(-c2ccco2)nc2c(C)cc(Br)cn12	3.3µM*	u	u	x	x	3.7µM*
COc1cc(CN2CCC(C(=O)NC(c3ccc(-c4ccccc4)cc3)c3cnccn3)CC2)cc(OC)c1 (centres undefined)	23µM*	u	u	x	x	23µM*
COc1ccc(C2=NN(C(=O)COc3ncnc4ccccc34)C(c3ccco3)C2)cc1 (centres undefined)	-17%	i	i	u	16%	u
O=C(NCCc1ccccn1)c1cc(-c2ccc(Cl)c(Cl)c2Cl)nc2ccccc12	-3%	u	5.8µM*	-2%	8%	u
O=S1(=O)C[C@@H](N2CCN(CC3CC3)CC2)[C@H](COCc2ccccc2)N1	16%	i	i	x	x	5%
CCOc1ccc(N2C(=O)N(Cc3c(F)cccc3Cl)c3ccccc3S2(=O)=O)cc1	x	i	i	x	x	x
COc1ccc(-c2cc(=O)c3cc(O)ccc3o2)cc1	-11%	i	u	-7%	-2%	-19%
CC(C)c1ccc(/C=C(\C#N)c2nc(-c3ccc(O)cc3)cs2)cc1	x	i	u	x	x	x
CCCCn1c(NC(=O)c2ccccc2)nc2ccccc21	u	i	u	-1%	u	0%
N=c1c(C(=O)NC2CCCCC2)cc2c(=O)n3ccccc3nc2n1CCc1ccccc1	-1%	i	i	2.3µM*	2.6µM*	2%
O=C(Oc1ccccc1F)c1nc(SCc2ccccc2F)ncc1Cl	x	i	i	x	x	x
Cn1c(Oc2ccc(F)cc2)c(C=O)c2ccccc21	-22%	i	i	11%	14%	-21%
SMILES	HT1080-NT tox	KB-3-1 tox	KB-V1 cytotox	SW480 rereplic	MCF10A rerep	HT1080 IDH1KD tx
CN1CCN(C(=O)CCN2C(=O)/C(=C/c3ccccc3Cl)SC2=S)CC1	u	u	u	u	5.8µM*	u
COc1ccc(S(=O)(=O)Nc2ccccc2OC)cc1NC(=O)Cc1cccs1	0%	i	i	-2%	-3%	-2%
COc1ccc(CCNC(=O)c2c([S-])n(-c3ccc(C)cc3)c3cccc[n+]23)cc1	u	12µM*	i	u	11%	u
O=C(C(=Cc1ccc(F)cc1)c1ccccc1)c1ccc(O)cc1	-3%	i	i	1%	u	-3%
Cc1nn2c(N3CCN(CCO)CC3)c3c(nc2c1-c1ccccc1)CCCC3	18µM*	i	i	u	12%	u
CC(C)c1ccc(OCC(O)CN2CCN(c3ccccc3)CC2)cc1 (centres undefined)	u	i	u	u	u	16µM*
Cc1cccc(OCC(=O)NCC(=O)N/N=C/c2ccccc2)c1	2%	i	i	-1%	7%	2%
COc1ccc(CSCC(=O)NCCC(C)C)cc1	3%	i	i	-4%	5%	0%
N#C/C(=C\c1cn(-c2ccccc2)nc1-c1cc2ccccc2o1)c1nc2ccccc2[nH]1	19%	i	u	2.9µM*	u	17%
c1coc(-c2nnc(SCc3nc4ccccc4[nH]3)o2)c1	-6%	u	15µM*	-1%	5%	-19%
Cc1ccc(S(=O)(=O)NC(C)(C)CN2CCNCC2)cc1	10%	i	i	21µM*	u	8%
Nc1cccc([N+](=O)[O-])c1	6%	i	u	-15%	3%	-3%
O=C(Nc1nc2ccc(F)cc2s1)c1ccccn1	u	u	i	5.2µM*	18µM*	8.2µM*
CCOc1ccc(NC(=O)Cc2coc3ccc(C)cc23)cc1	x	i	i	x	x	x
O=C(Nc1nc2ccc(F)cc2s1)C1=COCCO1	u	u	12µM*	-5%	0%	u
COc1ccccc1NC(=O)C1CCN(S(=O)(=O)c2ccc3[nH]c4c(c3c2)CCCCC4)CC1	x	i	i	x	x	x
